# ATXN2 expr inh: ATXN2 expression inhibition; HEK-293 ATXN2-luciferase reporter, luminescence, 24 h; Potency, µM (titrated, usually from 57 µM), inactives show at the top dose activity change, negative = inhibition, hits mostly inhibitors; 0.72% of 360,000 active; AID 1745845; also: % is scaled to controls: 0 for no effect and ±100 for the full control effect; nearly all actives have a fitted effect of over 55% in size
#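 qHTS (up to 57 uM final) was run with 24 h compound exposure of reporter cells at 37 °C. Each well was multiplexed: SteadyGlo luminescence measured ATXN2-luciferase expression after a fluorogenic Gly-Phe-AFC viability readout (25 uM final).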
# HT1080NT lethal: kills 2HG-producing HT-1080-NT fibrosarcoma cells; HT-1080-NT fibrosarcoma viability, CellTiter-Glo ATP luminescence, 48 h; Potency, µM (titrated, usually from 46.1 µM), inactives show at the top dose activity, negative = less viability, hits mostly cytotoxic; 1.6% of 360,000 active;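 also: NT is the 2HG producing partner of a matched IDH1 knockdown line; 0% = DMSO-treated cells and -100% = media-only wells without cells; nearly all actives have a fitted effect of over 55% in size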
#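 HT-1080-NT fibrosarcoma cells (2HG-overproducing), 750 cells/well in RPMI with 5% FBS, dosed after 2 h and incubated 48 h at 37C. CellTiter-Glo luminescence normalized to DMSO and no-cell wells; concentration-response curves fitted and classed.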
# S2 tox: cell viability loss in ATXN counter-screen. 0.49% of 400,000 active. Potency, µM (series often up to 56.7 µM), hits mostly cytotoxic. S2 cells (HEK-293 line with an ATXN2-luciferase reporter) viability, CellTiter-Fluor protease fluorescence, 24 h; also: nearly all actives have a fitted effect of over 40% in size
# HepG2 tox-1: HepG2 cytotoxicity, counter-screen for TGF-b inhibitors | HepG2 CAGA-GFP viability, ATP luminescence, 18 h | Potency, µM (highest dose often 46.1 µM), without a hit: at the highest dose activity change, negative = cytotoxicity, usual class: cytotoxic | 0.76% of 410,000 active | AID 588856
#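 CellTiter-Glo luminescence gave cytotoxicity after 18 hours at 37 degrees C. The cells were HepG2 CAGA-GFP in 1% FBS DMEM, stimulated with 500 pg/mL TGF-beta after compound addition. %Activity was normalised to no-cell wells (complete cell-killing) and DMSO (no toxicity), and curves were fitted and classified.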
# TGFb inhibitor: TGF-b pathway inhibition. HepG2 CAGA-GFP TGF-b/SMAD3 reporter, GFP fluorescence, 18 h; TGF-beta stimulated, 500 pg/mL final. Potency, µM (titrated, usually from 46.1 µM), inactives show top-dose activity, negative = inhibition, most hits filed as inhibitors. 1.2% of 410,000 active; also: % is scaled to controls: 0 for no effect and ±100 for the full control effect; nearly all actives have a fitted effect of over 65% in size
#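 Inhibition of TGF-beta-driven CAGA-GFP reporter expression in HEPG2 cells is measured by cellular GFP fluorescence after 18 h stimulation with 500 pg/mL recombinant TGF-beta in 1% FBS medium at 37 degrees C.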
# HT1080 IDH1KD tx: HT-1080 IDH1 knockdown cell toxicity (counter line); HT-1080 IDH1 knockdown viability, ATP luminescence, 48 h; Potency, µM (highest dose often 46.1 µM), without a hit: at the highest dose activity, negative = toxicity, hits mostly cytotoxic; 2% of 360,000 active;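 also: 0% = DMSO wells and -100% = cell-free medium wells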
#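 After a 2 h attachment period, IDH1KD HT-1080 cells took pin-transferred compound for 48 h at 37 °C; ATP-based luminescence after 10 min room-temperature reagent incubation reported viability.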
# TGFb confirm: confirmation of TGF-b signaling inhibitors in HepG2 reporter cells; shares compounds with TGFb inhibitor; HepG2 CAGA-GFP TGF-b reporter, GFP fluorescence, 18 h; cells stimulated with TGF-beta, 500 pg/mL; Potency, µM (highest dose often 46.1 µM), inactives show at the top dose activity, negative = inhibition, usual class: inhibitors; 63% of 1,600 active; AID 720534; also: % is scaled to controls: 0 for no effect and ±100 for the full control effect; nearly all actives have a fitted effect of over 65% in size
# HepG2 tox-2: toxic to HepG2 cells in TGF-b counterscreen; 27% of 1,600 active; shares compounds with TGFb inhibitor; AID 720535; HepG2 CAGA-GFP viability, ATP luminescence, 18 h; cells stimulated with TGF-beta, 500 pg/mL; Potency, µM (series often up to 46.1 µM), inactives show at the highest dose activity, negative = cytotoxicity, actives largely listed as inhibitors; also: % is scaled to controls: 0 for no effect and ±100 for the full control effect; nearly all actives have a fitted effect of over 70% in size
# TGFb CCL64 inh: TGF-b inhibition, CCL64 orthogonal assay. shares compounds with TGFb inhibitor. CCL64 CAGA-GFP reporter, TGF-b stimulated, GFP fluorescence, 18 h. Potency, µM (doses to about 46.1 µM), for the others: at the highest dose activity, negative = inhibition, usual class: inhibitors. 41% of 1,600 active. AID 720536; also: nearly all actives have a fitted effect of over 65% in size
# COP TGFb inh: validation of TGF-b inhibitors in HepG2 COP promoter reporter | shares compounds with TGFb inhibitor | HepG2 COP-GFP TGF-b reporter, GFP fluorescence, 18 h; cells stimulated by added recombinant TGF-beta | Potency, µM (doses to about 46.1 µM), inactives show top-dose activity, negative = inhibition, hits mostly inhibitors | 3% of 1,600 active | AID 720537; also: nearly all actives have a fitted effect of over 70% in size
# An asterisk follows results filed as active; i = inactive; ? = inconclusive; · = not tested or not shown. A selection: hits, their analogues and other compounds. The true share with any hit is near 3.8%. Calls follow the shape of the dose curve; as a rule, active = well fitted curve in the direction sought with a large enough effect; inconclusive = small, poorly fitted or top-dose-only effect, or another doubt; inactive = no such curve, though single readings can be large; an effect the other way counts as inactive or inconclusive. Potency is read from the fitted curve at half-maximal effect.
SMILES,ATXN2 expr inh,HT1080NT lethal,S2 tox,HepG2 tox-1,TGFb inhibitor,HT1080 IDH1KD tx,TGFb confirm,HepG2 tox-2,TGFb CCL64 inh,COP TGFb inh
CCC1CN(CCC(=O)N2CCCN(C(=O)c3ccco3)CC2)Cc2cc(OC)ccc2O1 (configuration not stated),·,·,i,·,·,·,·,·,·,·
O=C(c1cccc(S(=O)(=O)N2CCc3ccccc3C2)c1)N1CCN(c2ccccc2)CC1,-13%,0%,i,6%,?,-22%,·,·,·,·
COc1ccc(CNC(=O)c2cccc(-c3ccc(C)c4ccccc34)n2)cc1,-25%,?,i,0%,20µM*,?,?,?,?,14%
Cc1ccc(NC(=O)CN2CCC(Cc3ccccc3)CC2)cc1S(=O)(=O)N(C)C,-14%,?,i,-17%,16µM*,?,13µM*,?,?,84%
COc1ccc(OCc2cccc(C(=O)Nc3ccc(CN4CCCCC4)cc3)c2)cc1,-30%,-1%,i,-59%,?,-19%,·,·,·,·
O=C(NCCN1Cc2ccccc2OC(c2ccccc2F)C1)c1ccco1 (configuration not stated),·,·,i,·,·,·,·,·,·,·
CN(C)c1cccc(/C=C(\C#N)c2ccccc2)c1,·,?,i,-30%,13µM*,3.3µM*,?,-25%,?,-6%
CCCOc1ccc(C(=O)Nc2ccc(NC(=O)c3cccs3)cc2)cc1,-17%,1%,i,16%,47%,12%,·,·,·,·
Cc1cnc2ccc(I)cc2c1/C=C/c1ccc(N(C)C)cc1,·,·,·,-26%,-2%,·,·,·,·,·
Cc1ccc2[nH]c3c(c2c1)CN(C(=O)CC1(c2ccccc2)CC(=O)N(Cc2cccnc2)C1=O)CC3 (configuration not stated),·,·,i,·,·,·,·,·,·,·
COc1ccc(C(CNC(=O)c2oc3ccc(OC)cc3c2C)N2CCCC2)cc1 (configuration not stated),-23%,?,i,-29%,?,-17%,?,?,-8%,45%
CS(=O)(=O)N1CCN(c2ccc(NC(=O)c3ccc([N+](=O)[O-])o3)cc2)CC1,·,?,?,5.6µM*,4µM*,?,2.9µM*,15µM*,?,-29%
CC(=O)Oc1c(I)cc(I)cc1C(=O)Nc1ccc(Cl)cc1,?,21µM*,?,-36%,5µM*,21µM*,4.6µM*,8.2µM*,6.5µM*,45%
O=C(Cc1ccc(Cl)cc1)NO,·,-6%,·,·,·,7%,·,·,·,·
Cc1ccccc1-c1cccc(CN2CCc3nnc(C(C)NC(=O)c4cccnc4)n3CC2)c1 (configuration not stated),·,·,i,·,·,·,·,·,·,·
CC(=O)c1[nH]c(C)c(C(=O)NCc2ccc(Cl)cc2)c1C,·,·,·,-13%,?,·,·,·,·,·
Cc1ccc(S(=O)(=O)N2CCOCC2)cc1C(=O)Nc1nc(-c2ccccn2)cs1,?,-12%,?,-5%,?,-27%,9.2µM*,?,?,9%
Cc1csc2nc(-c3ccc(NS(=O)(=O)c4cc(F)ccc4F)cc3)cn12,4%,·,i,-7%,10%,·,·,·,·,·
O=S(=O)(Nc1cccc2cccnc12)c1ccccc1,8.9µM*,26µM*,?,-14%,7.1µM*,23µM*,23µM*,?,12µM*,36%
CCn1c(-c2ccccc2F)nc2cc(C(=O)NC(c3ccccn3)C(F)(F)F)cc(NC(C)=O)c21 (configuration not stated),·,·,i,·,·,·,·,·,·,·
Cc1nnc(Sc2cc(NCCCO)c([N+](=O)[O-])c3nonc23)s1,?,16µM*,·,1%,5µM*,16µM*,4.6µM*,23µM*,3.3µM*,?
Cc1ccc(-c2nc(Nc3ccc(O)cc3)c3ccccc3n2)cc1,14%,21µM*,i,-119%,?,21µM*,?,?,15µM*,100%
CC(C)(CN1CCCC1)NS(=O)(=O)c1ccc(Cl)cc1,-9%,-1%,i,-3%,6%,0%,·,·,·,·
COc1ccccc1/C=C/c1ccnc2ccccc12,·,·,·,-33%,-24%,·,·,·,·,·
CO[C@@H]1[C@@H](O[C@@H]2O[C@H](C)[C@@H](O[C@H]3C[C@@](C)(O)[C@@H](O)[C@H](C)O3)[C@H](N(C)C)[C@H]2O)[C@@H](CC=O)C[C@@H](C)[C@@H](O[C@@H]2CC[C@H](N(C)C)[C@@H](C)O2)/C=C/C=C/C[C@@H](C)OC(=O)C[C@H]1O,·,·,i,·,·,·,·,·,·,·
Cc1ccc(S(=O)(=O)Nc2cccc3cccnc23)c([N+](=O)[O-])c1,10µM*,?,?,-27%,4.5µM*,2.1µM*,-18%,?,?,43%
CCC1Nc2ncnc(N3CCc4ccccc4C3)c2N(Cc2ccc(Br)cc2)C1=O (configuration not stated),?,?,?,-11%,13µM*,?,18µM*,18µM*,-81%,28%
COc1ccc(S(=O)(=O)N2CCOCC2)cc1NC(=O)CSc1nnc(N)s1,5%,-2%,i,5%,?,5%,-12%,3%,3%,5%

# Bioassay records as filed in PubChem BioAssay.
